This passage reports growth inhibition results from PubChem BioAssay (NCI).

Molecules are shown by their SMILES. About 79,000 compounds went through this panel and 15% of them were active in at least one assay; those are over-represented in the sample as a whole. Active and inactive are the calls of the source. No stated cut-off is given here; in the data, active means growth inhibition above about 70%; inactive means the rest.

One assay is described as follows: NCI Yeast Anticancer Drug Screen. Data for the rad50 strain (AID 155).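 Further: 0% = growth of vehicle-only cultures of the same strain.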 The conditions noted are these: S. cerevisiae rad50 strain growth inhibition; at 50.0 µM; active compounds read high. Summed up:
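Relative growth inhibition (compound vs vehicle) was measured in yeast with a defined repair-gene alteration.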
With `Cc1cccc2nc(-c3ccccc3)ccc12`, the growth inhibition is -3.5% (inactive).
Consider `C=CCCCCCCCCCO`, for which the growth inhibition was -9.2% (inactive).
As for `COc1ccc(-n2cc3c(=O)nccc-3c3ccccc32)cc1OC`, the growth inhibition is -9.3% (inactive).
Still for that read-out and setting: next, `FC(F)(F)c1ccc(C2ON=C(c3ccccc3)N2C23CC4CC(CC(C4)C2)C3)cc1` (stereo not given): 17.1% (inactive); `Cc1ccccc1C(=O)OCCBr`: 10.3% (inactive).
Consider `CC(C)(O)/C(=N/O)c1ccc(-c2ccccc2)cc1`, for which the growth inhibition was -4.05% (inactive).
Same read-out and setting: next, `COC(=O)C1=C(C)NC(C)=C(C(=O)OC)C1c1cccc(N=O)c1`: 9.85% (inactive); `[O-][n+]1c2ccccc2nn1-c1ccccc1`: -9.1% (inactive); `O=C(CN1C(=O)c2cccc3c(Br)ccc(c23)C1=O)c1ccc(Cl)cc1`: -14.2% (inactive).
On the same count and under the same terms, in the case of `S=C(S)NCNC(=S)S.[Zn+2]` it was 1.65% (inactive).
Still for that read-out and setting: next, `O=C(O)CC1CCCNC1` (stereo not given): -11.3% (inactive).
With `CC1CCN(C(=O)C(c2ccccc2)c2ccccc2)CC1`, the growth inhibition is 27% (inactive).
`C=C/C=C1\CCOC1=O`: the growth inhibition was 1.15% (inactive).
Take `Cc1ccc(C)c(NC(=O)C(=O)C(C#N)c2c(Cl)cccc2Cl)c1` (stereo not given): the growth inhibition is -23.2% (inactive).
On the same count and under the same terms, in the case of `COc1ccc2c(O)cc(C(=O)O)c(-c3ccccc3)c2c1` it was -4.7% (inactive); in that of `CCCC(CCC)C(=O)OCC(=O)c1ccc(-c2ccccc2)cc1`, -1.4% (inactive).
Take `CCC(=C(C#N)C#N)c1cc(OC)c(OC)c(OC)c1`: the growth inhibition was -43% (inactive).
Still for that read-out and setting: next, `CCCCC(SC(CC)(CC)C(N)=O)C(N)=O` (stereo not given): 8% (inactive); `NC(=O)C1CC(I)C2CC1C(=O)O2` (stereo not given): 1.45% (inactive).
For the molecule `O/N=C/c1ccccn1`, the growth inhibition was -0.95% (inactive).
As for `Nc1nc(Cl)nc(Cl)c1N`, the growth inhibition is -21.9% (inactive).
For the molecule `Cc1ccc(C(=O)N/N=C/c2ccccc2Cl)cc1`, the growth inhibition is -3.15% (inactive).
In the case of `CCOC(=O)/C(C#N)=C/c1c[nH]c2ccccc12`, the growth inhibition is 19.6% (inactive).
Still for that read-out and setting: next, `Nc1cccc(C(F)(F)F)c1N`: -13.6% (inactive); `CCCCCCCCCCCCCCCCSc1ccncc1NN=O`: 36.2% (inactive); `NC(C(=O)O)c1ccc(F)cc1` (stereo not given): -9.1% (inactive).
Still for that read-out and setting: next, `CCOC(=O)CCC1(C(=O)OCC)CCCCC1=O` (stereo not given): -16.9% (inactive); `CN(C)c1ccc(C2c3c(oc4ccccc4c3=O)Oc3oc4ccccc4c(=O)c32)cc1`: 3.8% (inactive); `C=C1CN(C2=NCCO2)C1`: -17.6% (inactive).
For `CCOc1c(Cc2ccccc2)c(=O)n2c3ccccc3n3c(=O)n(C)c(=O)c1c23`, the growth inhibition was -5.8% (inactive).
Still for that read-out and setting: in the case of `CCC(CC)(C1CCC(=O)CC1)C1CCC(=O)CC1` it was 45.9% (inactive); in that of `COC1/C=C/OC2(C)Oc3c(C)c(O)c4c(O)c(c(/C=N/OC/C=C(\C)CCC=C(C)C)c(O)c4c3C2=O)NC(=O)C(C)=C/C=C/C(C)C(O)C(C)C(O)C(C)C(OC(C)=O)C1C` (stereo not given), -0.15% (inactive); in that of `COc1cccc(CN(CCc2cccc(OC)c2OC)C(=O)CN2CCOCC2)c1O`, -3.8% (inactive).
On the same count and under the same terms, in the case of `O=S(=O)(Cl)C1c2ccccc2-c2ccccc21` it was 22.4% (inactive); in that of `O=C(/C=C/c1cccc(O)c1)c1ccccc1`, 29.4% (inactive).
With `COc1ccc2[nH]c(=O)cc(C)c2c1`, the growth inhibition is -5.35% (inactive).
Same read-out and setting: in the case of `ONC1=Nc2ccccc2C(=S)N2CSCC12` (stereo not given) it was -21% (inactive); in that of `O=[N+]([O-])c1cccnc1Sc1ccccc1C1=NCCCN1`, -5.55% (inactive).
Take `CCCCCCCCCCCCCCCCCCCCCCCCCC`: the growth inhibition was -11.4% (inactive).
For the molecule `CC(=O)N1CCc2ccccc2C1C1NCCc2ccccc21` (stereo not given), the growth inhibition is 14.4% (inactive).

The next assay can be described thus: NCI Yeast Anticancer Drug Screen. Data for the mec2-1 strain (AID 157). To be noted: S. cerevisiae mec2-1 strain, at 50.0 µM, active compounds read high. The procedure, abridged:
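Growth inhibition is read against vehicle-treated controls after compound exposure of the mec2-1 yeast strain, which is defective in DNA damage repair or cell cycle control.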
As for `Cc1cccc2nc(-c3ccccc3)ccc12`, the growth inhibition is -11.6% (inactive).
Still for that read-out and setting: next, `C=CCCCCCCCCCO`: -11% (inactive); `COc1ccc(-n2cc3c(=O)nccc-3c3ccccc32)cc1OC`: -12.8% (inactive).
Turning to `FC(F)(F)c1ccc(C2ON=C(c3ccccc3)N2C23CC4CC(CC(C4)C2)C3)cc1` (stereo not given), the growth inhibition was 4.1% (inactive).
On the same count and under the same terms, in the case of `Cc1ccccc1C(=O)OCCBr` it was -6.2% (inactive); in that of `CC(C)(O)/C(=N/O)c1ccc(-c2ccccc2)cc1`, -18.3% (inactive); in that of `COC(=O)C1=C(C)NC(C)=C(C(=O)OC)C1c1cccc(N=O)c1`, 6.5% (inactive).
Still for that read-out and setting: in the case of `[O-][n+]1c2ccccc2nn1-c1ccccc1` it was -4.25% (inactive); in that of `O=C(CN1C(=O)c2cccc3c(Br)ccc(c23)C1=O)c1ccc(Cl)cc1`, -12.7% (inactive); in that of `S=C(S)NCNC(=S)S.[Zn+2]`, 12.2% (inactive).
On the same count and under the same terms, in the case of `O=C(O)CC1CCCNC1` (stereo not given) it was 1.95% (inactive).
As to `CC1CCN(C(=O)C(c2ccccc2)c2ccccc2)CC1`, the growth inhibition is -7.05% (inactive).
Take `C=C/C=C1\CCOC1=O`: the growth inhibition was -5.9% (inactive).
Same read-out and setting: in the case of `Cc1ccc(C)c(NC(=O)C(=O)C(C#N)c2c(Cl)cccc2Cl)c1` (stereo not given) it was 16.5% (inactive); in that of `COc1ccc2c(O)cc(C(=O)O)c(-c3ccccc3)c2c1`, -12.8% (inactive).
Same read-out and setting: in the case of `CCCC(CCC)C(=O)OCC(=O)c1ccc(-c2ccccc2)cc1` it was -2.6% (inactive).
Take `CCC(=C(C#N)C#N)c1cc(OC)c(OC)c(OC)c1`: the growth inhibition was -31.8% (inactive).
On the same count and under the same terms, next, `CCCCC(SC(CC)(CC)C(N)=O)C(N)=O` (stereo not given): -6.5% (inactive); `NC(=O)C1CC(I)C2CC1C(=O)O2` (stereo not given): -4.3% (inactive); `O/N=C/c1ccccn1`: -31.9% (inactive).
`Nc1nc(Cl)nc(Cl)c1N`: the growth inhibition was 7.1% (inactive).
For the molecule `Cc1ccc(C(=O)N/N=C/c2ccccc2Cl)cc1`, the growth inhibition was 49.1% (inactive).
With `CCOC(=O)/C(C#N)=C/c1c[nH]c2ccccc12`, the growth inhibition was 6.05% (inactive).
Same read-out and setting: in the case of `Nc1cccc(C(F)(F)F)c1N` it was -15.4% (inactive); in that of `CCCCCCCCCCCCCCCCSc1ccncc1NN=O`, -2% (inactive).
The same measure, in the same setting: next, `NC(C(=O)O)c1ccc(F)cc1` (stereo not given): -1.4% (inactive); `CCOC(=O)CCC1(C(=O)OCC)CCCCC1=O` (stereo not given): -20.4% (inactive).
The same measure, in the same setting: next, `CN(C)c1ccc(C2c3c(oc4ccccc4c3=O)Oc3oc4ccccc4c(=O)c32)cc1`: -0.15% (inactive); `C=C1CN(C2=NCCO2)C1`: -39.6% (inactive); `CCOc1c(Cc2ccccc2)c(=O)n2c3ccccc3n3c(=O)n(C)c(=O)c1c23`: -22.4% (inactive).
Consider `CCC(CC)(C1CCC(=O)CC1)C1CCC(=O)CC1`, for which the growth inhibition was -3.55% (inactive).
On to `COC1/C=C/OC2(C)Oc3c(C)c(O)c4c(O)c(c(/C=N/OC/C=C(\C)CCC=C(C)C)c(O)c4c3C2=O)NC(=O)C(C)=C/C=C/C(C)C(O)C(C)C(O)C(C)C(OC(C)=O)C1C` (stereo not given), for which the growth inhibition is -0.5% (inactive).
On the same count and under the same terms, next, `COc1cccc(CN(CCc2cccc(OC)c2OC)C(=O)CN2CCOCC2)c1O`: 9.35% (inactive); `O=S(=O)(Cl)C1c2ccccc2-c2ccccc21`: 20.1% (inactive).
The same measure, in the same setting: next, `O=C(/C=C/c1cccc(O)c1)c1ccccc1`: 8.25% (inactive); `COc1ccc2[nH]c(=O)cc(C)c2c1`: -4.1% (inactive).
The same measure, in the same setting: next, `ONC1=Nc2ccccc2C(=S)N2CSCC12` (stereo not given): -13.4% (inactive); `O=[N+]([O-])c1cccnc1Sc1ccccc1C1=NCCCN1`: -12.3% (inactive).
Regarding `CCCCCCCCCCCCCCCCCCCCCCCCCC`, the growth inhibition was -2.55% (inactive).
Still for that read-out and setting: next, `CC(=O)N1CCc2ccccc2C1C1NCCc2ccccc21` (stereo not given): 8.95% (inactive).
